Assay results: ChEMBL document CHEMBL4513216, “Probing the Open Global Health Chemical Diversity Library for Multistage-Active Starting Points for Next-Generation Antimalarials” (ACS Infect Dis, 2020)
About 2,700 (4%) of roughly 68,000 compounds showed an effect of 50% or more. The entries come from a sample that favours strong results as a whole.

Tested on: Plasmodium berghei
Assay: Screen against P. berghei liver stage (PbLuc), transformed with Luciferase, at 2uM
Assay type: functional, HepG2
Conditions: tested at 2 uM

SMILES	INHIBITION
CCN1C(=O)C(c2ccccc2)CC12CCN(CCO)CC2 (centres undefined)	21.06%
c1ccc(-c2nc(CNC3CCc4ncnn4C3)cs2)cc1 (centres undefined)	-7.88%
Cc1oncc1C(=O)N1CC[C@H]2[C@H](CO[C@@H]2CNS(C)(=O)=O)C1	11.37%
CC(C)Cc1nc(CSCC(=O)N2CCC(C)CC2)no1	-32.8%
Nc1cc(N2CCCC(COc3ccc(F)cc3)C2)nc(N)n1 (centres undefined)	17.48%
CN(C)c1cc(C(=O)N2CCCCC2Cn2cccn2)ccn1 (centres undefined)	-7.15%
O[C@@H]1CCN(CC2CC2)[C@H]1Cc1ccccc1	-17.26%
COc1ccccc1N1CCN(Cc2nc(C)c(C)o2)CC1	-63.57%
Cn1ccc(C(=O)NC2CCC23CCN(C(=O)c2cnccn2)CC3)c1 (centres undefined)	-3.25%
CC(C)c1nc(O)c2nnn(C[C@H]3CCCN(Cc4cccs4)C3)c2n1	4.91%
CC(NC(=O)c1ccoc1)C(=O)N(C)Cc1cccc(C(F)(F)F)c1 (centres undefined)	2.51%
O=C(c1cccc(-n2cnnc2)c1)N1C[C@@H](O)[C@H](N2CCOCC2)C1	-8.04%
Cc1cc(F)c(S(=O)(=O)N(C)CCn2cccn2)cc1F	50.03%
O=C(CCNc1ncccn1)NCc1cccc(OC(F)F)c1	52.3%
CSCc1noc(CN2CCC3(CC2)CC(=O)N(CC(C)C)C3)n1	10.61%
CC(NCC(=O)NCC(=O)Nc1ccc(F)cc1)c1cccs1 (centres undefined)	16.95%
Cc1nnc2n1CCN(CC(=O)N1CCc3ccccc3C1)C2	36.64%
COc1cc(N2C[C@@H]3COC[C@]3(COc3cccnc3)C2)ncn1	-38.72%
CCS(=O)(=O)N1CC[C@H]2C(=O)N(Cc3cccnc3)CCO[C@H]2C1	58.52%
O=C(CC1CCCC1)N1CCN(c2ccc(-n3cncn3)nn2)CC1	59.76%
CCNC(=O)N1CCc2ccc(NC(=O)NCCOCC)cc21	10.1%
Cc1nc(-c2ccccc2)nc2c1CCN(Cc1nccn1C)CC2	3.18%

SMILES	INHIBITION
Cc1ncc(CNC(=O)CCc2cccc(F)c2)c(C2CCCN2C)n1 (centres undefined)	7.21%
CCN(CC)C(CNC(=O)c1ccc(-n2cncn2)cc1)c1ccsc1 (centres undefined)	-12.13%
CC(C)Cc1nc(CO)n(-c2ccc3c(c2)OCCO3)n1	31.8%
CN(Cc1ccccc1)C1(C(=O)NC(CO)CO)Cc2ccccc2C1	31.35%
Fc1cccc(-c2nc(CN3CCOC(Cn4cncn4)C3)co2)c1 (centres undefined)	16.51%
CCOCC1CN(c2ncc(F)cn2)Cc2cn(CC)nc21 (centres undefined)	-10.78%
Cc1cnc(N2C(=O)CSC2c2ccc(N(C)C)cc2)s1 (centres undefined)	-8.23%
COc1ccc2c(c1)CCCC2CC(=O)NCC(=O)O (centres undefined)	-35.22%
N[C@H]1CN(C(=O)Cc2ccc(Cl)c(Cl)c2)C[C@@H]1C1CC1	4.72%
Cc1n[nH]cc1CNC1CCN(c2ccccc2)CC1	7.83%
COCC[C@]1(O)CCN(Cc2ccccn2)C[C@H]1C	5.39%
Cc1cc(C)nc(NCCC(=O)NCCn2ccc3ccccc32)n1	50.94%
Cc1cc(=O)[nH]c(SCC(=O)N(C)CC2Cc3ccccc3CN2C)n1 (centres undefined)	-15.36%
COCC(=O)N1CC[C@H]2C[C@@H](c3nnc(C4CC4)o3)O[C@@H]2C1	6.55%
Cc1nc(C)n(C2CCCN(C(=O)c3cscn3)C2)n1 (centres undefined)	-13.94%
Cc1c(C(C)NC2CCOCC2)cnn1-c1ccc(F)cc1F (centres undefined)	69.67%
CC(=O)N(Cc1ncc(C)o1)C1CCN(CCc2cnn(C)c2)C1 (centres undefined)	9.83%
CCCOc1cc(C)ccc1NC(=O)NCCC(=O)N(C)C	-36.17%
Cc1cc(C)n(C2CCCN(C(=O)CCNS(C)(=O)=O)C2)n1 (centres undefined)	15.31%
O=C1CCC2(CCCN(C(=O)c3ccccn3)CC2)N1 (centres undefined)	28.2%
Cc1nnc(CN(Cc2ccc(Cl)c(Cl)c2)C2CC2)o1	50.59%
COc1ccccc1OC1(C(=O)O)CCN(c2ncnc(C)c2C)CC1	60.13%

SMILES	INHIBITION
CC(C)=CCN1C(=O)[C@@H]2CC[C@H]1CN(Cc1cccnc1N)C2	16.01%
FC(F)(F)c1ccc2nc([C@H]3CCN(C4CCC4)C3)[nH]c2c1	2.22%
Cc1cc(-n2nc(C3CC3)nc2-c2csnn2)ccn1	-77.53%
CCC1(C)Cc2ccccc2-c2nc(NCCCO)nc(O)c21 (centres undefined)	44.7%
Cn1ccc(CN2CCC(CC(=O)NC3CCCC3)CC2)cc1=O	-17.37%
Cc1noc2nc(C3CCN(Cc4ccncc4)CC3)cc(C(F)F)c12	17.51%
CN(C(=O)c1ccncc1)c1nnc(C2CCOC2)s1 (centres undefined)	24.58%
O=S(=O)(c1ccc(F)cc1)n1cc(Cl)cn1	-0.9%
CC1CN(c2ncnc3sccc23)CCN1c1nccs1 (centres undefined)	38.01%
Clc1ccccc1-c1nnc(CNCCn2cccn2)o1	49.35%
CCc1noc(CS(=O)(=O)c2cccc(OC)c2)n1	38.33%
Cc1n[nH]cc1CNCc1cccc(OCC(F)(F)F)c1	36.91%
CN(C)C(C(=O)N1CC(Oc2ccccc2F)C1)c1ccccc1F (centres undefined)	19.07%
Cc1ccc(-c2cc(CNC(=O)NC3CCCCNC3=O)on2)cc1 (centres undefined)	55.7%
O=C1CC(c2ccc(C(=O)O)cc2)c2ncn(-c3cccc(F)c3)c2N1 (centres undefined)	-20.06%
NC(=O)c1cc2c(nc1CC1CCCCO1)CCC2 (centres undefined)	38.83%
CC(C)CN1C(=O)CC[C@H]2CN(Cc3ncc[nH]3)CC[C@H]21	20.74%
CS(=O)(=O)CCC(=O)Nc1ccsc1	10.22%
CCC1(CC)Cc2ccccc2-c2nc(CN(C)C)nc(O)c21	29.02%
COc1ccc(NC(=O)Cc2c(C)nn(C)c2C)cc1F	18.15%
CN(Cc1ccc(-n2cccn2)cc1)c1nc(N)nc2c1CCNCC2	18.01%
CCN1CCC2(COCc3c(C)nc(N(C)C)nc32)C1 (centres undefined)	25.31%

SMILES	INHIBITION
O=C(O)c1nnn(Cc2cccc(C(F)(F)F)c2)c1-c1ccccn1	55.25%
O=C(COc1cccc2c1CCC2=O)NCCc1cccs1	-27.22%
N[C@H]1CN(C(=O)Cc2cc(F)cc(Cl)c2)C[C@@H]1C1CC1	55.39%
COc1cccc(C(=O)N2CCOCC2CN(C)C)c1OC (centres undefined)	31.55%
CN(CCCNC(=O)CN1CCS(=O)(=O)CC1)c1ccccc1	-20.29%
COC(=O)C(CNC(=O)Nc1nncs1)Cc1cccc(C)c1 (centres undefined)	12.17%
COCCN1CCC2(CC1)CC(N1CCOCC1)c1ccc(C)cc12 (centres undefined)	17.47%
Cc1[nH]/c(=N\C(=O)c2csc(NC3CCCC3)n2)sc1C	34.93%
CC(=O)NC1CCCN(C(=O)NCc2cc[nH]n2)C1 (centres undefined)	45.83%
Brc1csc(CNCc2nnc3n2CCC3)c1	26.81%
Cc1ccc(NC(=O)CNC(C)CN2CCCCC2)c(F)c1 (centres undefined)	64.35%
CC(C)COC(C)C(=O)N1CCCCC1 (centres undefined)	30.68%
CCc1cc2c(N3CCCC(c4cc(C(N)=O)[nH]n4)C3)ncnc2s1 (centres undefined)	-126.83%
Cn1nc(C2CCNCC2)c2c(C(=O)NC3CC3)cc(C3CC3)nc21	40.28%
Cc1cn2c(n1)CCC(NC(=O)c1cc(Br)cn1C)C2 (centres undefined)	-2.1%
CCc1cccc(N2CCC(NC(=O)C3CCCO3)CC2)c1 (centres undefined)	22.53%
CCOC(=O)N1CCN(c2nc(N)c3ccccc3n2)CC1	-12.08%
CCOC(C)C(=O)N(C)C1CCN(c2ccc(OC)cc2)CC1 (centres undefined)	73.09%
CC(C)NC(=O)NCc1nnc2n1C(C(=O)N(C)C)CC2 (centres undefined)	24.34%
CCc1cc(CNC(=O)N(C2CC2)C(C)c2ccco2)on1 (centres undefined)	-27.89%
Cn1nnc2c1C(COCC1CC1)CN(C(=O)C1=CCCC1)C2 (centres undefined)	22.68%
Cc1nc(O)c2nnn(C[C@H]3CCCN3C(=O)C3CCCC3)c2n1	50.32%

SMILES	INHIBITION
Cc1noc(C)c1CN(C)Cn1c(=O)oc2ccccc21	-5.31%
CC(C)CNC(=O)CN1C=Nc2ccccc2S1(=O)=O	21.89%
Cc1ccc(OCCCC(=O)Nc2nonc2C)cc1C	-9.17%
Cc1nn(C)c(C)c1C(=O)NN1CCOCC1	27.88%
CN(C)c1cc(C2CCCN(S(=O)(=O)c3cn(C)cn3)C2)ccn1 (centres undefined)	36.15%
CC(=O)N(C)CC(=O)NCC1(c2c(F)cccc2F)CCCC1	-41.54%
O=C(NCc1nnc2n1CCCCC2)N1CCC2(CCCCC2)C1	55.36%
CN1CCN(C(=O)C2(NC(N)=O)CCCCC2)Cc2ccccc21	50.61%
CC(C)CNC(=O)c1cn(C(C)C)cc2c(=O)[nH]nc1-2	55.52%
Cc1nc(CC(=O)N2CCCC(n3ccnc3C(C)C)C2)cs1 (centres undefined)	66.2%
COCCN1C(=O)[C@@H]2CC[C@H]1CN(Cc1nnc(C3CC3)o1)C2	29.18%
O=S1(=O)NCC2(CCCN(Cc3ccccn3)C2)Oc2ncccc21 (centres undefined)	-30.35%
COc1ccc(C)cc1CN1CCOC(Cn2nc(C)nc2C)C1 (centres undefined)	60.09%
Brc1ccc(NCc2ccc(Cn3ccnc3)cc2)nc1	74.17%
CN(C)C(=O)CO[C@@H]1CC[C@H]2[C@H]1OCCN2c1ncc(F)cn1	34.89%
CCC(O)CN1CCN(C(=O)c2ccn(-c3ccccc3)n2)CC1 (centres undefined)	14.97%
O=C(NCc1cc[nH]n1)N1CCCC(N2CCCC2)C1 (centres undefined)	51.94%
CN1CCCC1c1cccc(Cc2ccc(F)cc2)n1 (centres undefined)	16.32%
O=C(CN1C=Nc2ccccc2S1(=O)=O)NCc1ccccc1	33.61%
CCOc1ccccc1NC(=O)N(CCO)Cc1ccsc1	38.66%
Cc1cc(O)cc(=O)n1CCCC(=O)Nc1n[nH]c2cc(Br)ccc12	-14.65%
